“And” between values parts separate entries of the source, which are not always exact repeats. Identical values can stand only once. Out of some 5,500 compounds screened, about 2,000 (36%) were called active. Inconclusive results (about 18%) are left out. Cut-off read from the data, not from the text of the source: active = normalized growth mostly below about 0.91 (no sharp cut-off); inconclusive = no clear call, values can overlap the other calls; inactive = mostly above about 0.92. Some of the results follow.
Assay: chemical genetic growth profiling, strain panel (AID 1159580);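 note: tested at 20 µM; growth read once vehicle control cultures reached saturation at 30 °C; 1 = growth at the plate median or of vehicle wells; lower values mean less growth of the strain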
Conditions: growth OD

Measured: normalized growth

COc1ccc(C(=O)N2CCCC2=O)cc1
inactive: S. cerevisiae deletion strains, locus YJR075W, strain HOC1, active compounds read low 0.99 | S. cerevisiae deletion strains, locus YKL009W, strain mrt4, active compounds read low 0.97 | S. cerevisiae deletion strains, locus YKL068W, active compounds read low 0.976 | S. cerevisiae deletion strains, locus YKL085W, strain MDH1 (second series), active compounds read low 0.984 | S. cerevisiae deletion strains, locus YKL085W, strain MDH1, active compounds read low 0.984 | S. cerevisiae deletion strains, locus YKL160W, strain elf1, active compounds read low 0.952 | S. cerevisiae deletion strains, locus YKL190W, strain CNB1, active compounds read low 0.993 | S. cerevisiae deletion strains, locus YKR001C, strain vps1, active compounds read low 0.968 | S. cerevisiae deletion strains, locus YKR026C, strain gcn3, active compounds read low 0.976 | S. cerevisiae deletion strains, locus YKR091W, strain srl3, active compounds read low 0.969 | S. cerevisiae deletion strains, locus YLL001W, strain dnm1, active compounds read low 0.963 | S. cerevisiae deletion strains, locus YLL026W, active compounds read low 0.98 | S. cerevisiae deletion strains, locus YLL041C, strain sdh2, active compounds read low 0.986 | S. cerevisiae deletion strains, locus YLR027C, strain aat2, active compounds read low 0.963 | S. cerevisiae deletion strains, locus YLR039C, strain RIC1, active compounds read low 0.947 | S. cerevisiae deletion strains, locus YLR058C, strain SHM2, active compounds read low 0.978 | S. cerevisiae deletion strains, locus YLR102C, strain apc9, active compounds read low 0.979 | S. cerevisiae deletion strains, locus YLR221C, strain rsa3, active compounds read low 0.945 | S. cerevisiae deletion strains, locus YLR258W, strain gsy2, active compounds read low 0.98 | S. cerevisiae deletion strains, locus YLR262C, strain YPT6 (second series), active compounds read low 0.967 | S. cerevisiae deletion strains, locus YLR262C, strain YPT6, active compounds read low 0.902 | S. cerevisiae deletion strains, locus YLR268W, strain sec22, active compounds read low 0.971 | S. cerevisiae deletion strains, locus YLR320W, strain mms22, active compounds read low 0.933 | S. cerevisiae deletion strains, locus YLR330W, strain CHS5, active compounds read low 0.986 | S. cerevisiae deletion strains, locus YLR342W, strain FKS1 (second series), active compounds read low 0.995 | S. cerevisiae deletion strains, locus YLR342W, strain FKS1, active compounds read low 0.99 | S. cerevisiae deletion strains, locus YLR357W, strain rsc2, active compounds read low 0.991 | S. cerevisiae deletion strains, locus YLR370C, strain arc18, active compounds read low 0.963 | S. cerevisiae deletion strains, locus YLR371W, strain rom2, active compounds read low 0.993 | S. cerevisiae deletion strains, locus YLR384C, strain iki3, active compounds read low 0.958 | S. cerevisiae deletion strains, locus YLR418C, strain cdc73, active compounds read low 0.967 | S. cerevisiae deletion strains, locus YML016C, strain PPZ1, active compounds read low 0.983 | S. cerevisiae deletion strains, locus YML032C, strain rad52, active compounds read low 1 | S. cerevisiae deletion strains, locus YML120C, strain ndi1, active compounds read low 0.94 | S. cerevisiae deletion strains, locus YML124C, strain tub3, active compounds read low 0.994 | S. cerevisiae deletion strains, locus YMR058W, strain fet3, active compounds read low 0.971 | S. cerevisiae deletion strains, locus YMR078C, strain ctf18, active compounds read low 0.974 | S. cerevisiae deletion strains, locus YMR125W, strain sto1, active compounds read low 0.973 | S. cerevisiae deletion strains, locus YMR129W, active compounds read low 0.986 | S. cerevisiae deletion strains, locus YMR205C, strain PFK2, active compounds read low 0.971 | S. cerevisiae deletion strains, locus YMR223W, strain ubp8, active compounds read low 0.995 | S. cerevisiae deletion strains, locus YMR231W, strain pep5, active compounds read low 0.978 | S. cerevisiae deletion strains, locus YMR263W, strain SAP30, active compounds read low 0.964 | S. cerevisiae deletion strains, locus YMR307W, strain GAS1, active compounds read low 0.99 | S. cerevisiae deletion strains, locus YNL067W, strain RPL9B, active compounds read low 0.974 | S. cerevisiae deletion strains, locus YNL071W, strain lat1, active compounds read low 0.982 | S. cerevisiae deletion strains, locus YNL128W, strain TEP1, active compounds read low 0.979 | S. cerevisiae deletion strains, locus YNL153C, strain GIM3, active compounds read low 0.965 and 1.01 | S. cerevisiae deletion strains, locus YNL175C, strain NOP13, active compounds read low 1 | S. cerevisiae deletion strains, locus YNL197C, strain WHI3, active compounds read low 1.01 | S. cerevisiae deletion strains, locus YNL209W, strain ssb2, active compounds read low 0.984 | S. cerevisiae deletion strains, locus YNL224C, strain SQS1, active compounds read low 1.02 | S. cerevisiae deletion strains, locus YNL233W, strain BNI4, active compounds read low 0.99 | S. cerevisiae deletion strains, locus YNL248C, strain rpa49, active compounds read low 0.976 | S. cerevisiae deletion strains, locus YNL250W, strain rad50, active compounds read low 0.964 | S. cerevisiae deletion strains, locus YNL271C, strain bni1, active compounds read low 0.986 | S. cerevisiae deletion strains, locus YNL298W, strain CLA4, active compounds read low 0.982 | S. cerevisiae deletion strains, locus YNL307C, strain MCK1, active compounds read low 0.989 | S. cerevisiae deletion strains, locus YNL322C, strain KRE1 (second series), active compounds read low 0.955 | S. cerevisiae deletion strains, locus YNL322C, strain KRE1, active compounds read low 0.986 and 1 | S. cerevisiae deletion strains, locus YNR049C, strain mso1, active compounds read low 0.954 | S. cerevisiae deletion strains, locus YNR052C, strain pop2, active compounds read low 0.974 | S. cerevisiae deletion strains, locus YOL006C, strain TOP1, active compounds read low 0.921 | S. cerevisiae deletion strains, locus YOL012C, strain htz1 0.923 | S. cerevisiae deletion strains, locus YOL147C, strain pex11, active compounds read low 0.99 | S. cerevisiae deletion strains, locus YOR001W, strain rrp6, active compounds read low 0.998 | S. cerevisiae deletion strains, locus YOR061W, strain CKA2, active compounds read low 0.949 | S. cerevisiae deletion strains, locus YOR069W, strain VPS5, active compounds read low 0.987 | S. cerevisiae deletion strains, locus YOR070C, strain gyp1, active compounds read low 0.991 | S. cerevisiae deletion strains, locus YOR080W, strain dia2, active compounds read low 0.976 | S. cerevisiae deletion strains, locus YOR083W, strain WHI5 (second series), active compounds read low 1.02 | S. cerevisiae deletion strains, locus YOR083W, strain WHI5, active compounds read low 0.946 | S. cerevisiae deletion strains, locus YOR106W, strain vam3, active compounds read low 0.93 | S. cerevisiae deletion strains, locus YOR136W, strain idh2, active compounds read low 0.99 | S. cerevisiae deletion strains, locus YOR144C, strain elg1, active compounds read low 0.999 | S. cerevisiae deletion strains, locus YOR184W, strain ser1, active compounds read low 0.993 | S. cerevisiae deletion strains, locus YOR265W, strain rbl2, active compounds read low 0.989 | S. cerevisiae deletion strains, locus YOR270C, strain vph1, active compounds read low 0.929 | S. cerevisiae deletion strains, locus YOR290C, strain snf2, active compounds read low 0.933 | S. cerevisiae deletion strains, locus YOR316C, strain cot1, active compounds read low 0.978 | S. cerevisiae deletion strains, locus YPL051W, strain arl3, active compounds read low 1.01 | S. cerevisiae deletion strains, locus YPL055C, strain LGE1, active compounds read low 0.988 | S. cerevisiae deletion strains, locus YPL078C, strain atp4, active compounds read low 0.963 | S. cerevisiae deletion strains, locus YPL106C, strain sse1, active compounds read low 0.925 | S. cerevisiae deletion strains, locus YPL240C, strain hsp82, active compounds read low 0.986 | S. cerevisiae deletion strains, locus YPL241C, strain CIN2, active compounds read low 1.03 and 1 | S. cerevisiae deletion strains, locus YPR119W, strain clb2, active compounds read low 0.991 | S. cerevisiae deletion strains, locus YPR141C, strain kar3, active compounds read low 0.962 | S. cerevisiae deletion strains, locus YPR163C, strain tif3, active compounds read low 1 | S. cerevisiae deletion strains, locus YPR167C, strain met16, active compounds read low 0.972 | S. cerevisiae deletion strains, strain wtn01, active compounds read low 0.984 | S. cerevisiae strains, strain wild type, active compounds read low 0.993

Source: PubChem BioAssay AID1159580 (chemical genetic matrix, 2015)
